Results reported in PubChem BioAssay (NCATS).
Values joined by “and” are separate entries in the source; they are usually repeats but may differ in a detail not shown here. Equal entries are not always repeated. Inconclusive results are not listed. A structure can be active in one record and inactive in another. Active and inactive are the calls of the source. Unless noted, calls follow the shape of the dose curve; as a rule, active = well fitted curve in either direction with a large enough effect (not every such curve was filed as active); inconclusive = small, poorly fitted or top-dose-only effect, or another doubt; inactive = flat fitted curve, though single readings scatter.

Tests used:
[1] = AP1 Signaling Pathway (AID 357);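 also: ME-180 reporter cells stimulated with EGF at its EC50 level; % is scaled to controls: 0 for no effect and ±100 for the full control effect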
Summary of the method: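 First, ME-180 AP-1-bla cells were cultured overnight at 37 °C in low-serum Opti-MEM. Next, titrated compounds with EC50 EGF were incubated 5 hours. Finally, CCF4 was added for 2.5 hours and the 460/530 nm ratio recorded.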

[2] = target: Cytochrome P450 1A2 (Homo sapiens) (UniProt P05177); assay: p450-cyp1a2 (AID 410; calls by dose curve; also: potency is read from the fitted curve at half-maximal effect;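 as to activity change, negative = inhibition: -100% = full effect of reference inhibitor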)
Summary of the method: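 Luminescent demethylation readout: Luciferin-ME (100uM, equal to Km) turned over by 20nM CYP1A2 for 60 min at room temperature after NADPH regeneration addition, following 10 min compound preincubation. Normalization used 57 uM furafylline as full inhibition.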

[3] = NFAT Signaling Pathway (AID 444); conditions: Jurkat NFAT-bla M1, carbachol, beta-lactamase ratio, 5 h;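 also: carbachol stimulus at about its EC50 of 1 µM final; % is scaled to controls: 0 for no effect and ±100 for the full control effect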
Summary of the method: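 Jurkat cells with NFAT-driven β-lactamase reporter and co-expressed M1 receptor, stimulated with carbachol (final 1 uM, ~EC50), compound titration, 5 h at 37 °C. CCF4 loaded 1 h at RT; 460/530 nm ratio gave %activity and AC50.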

[4] = Stat Signaling Pathway (AID 446);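 also: ME-180 cervical cancer cells given 40 pM IL-6 alongside compound; SIE-controlled beta-lactamase reporter measured as 460/530 nm FRET emission ratio; % is scaled to controls: 0 for no effect and ±100 for the full control effect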
Summary of the method: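 FRET read-out (405 nm excitation, 460/530 nm emission) of a beta-lactamase reporter under a STAT-inducible element in ME-180 cervical carcinoma cells. Cells with compound receive 40 pM IL-6 for 5 h. Values are normalised to AC90 stimulation and AC90 JAK-inhibitor controls.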

[5] = target: Glucocorticoid receptor (Homo sapiens) (UniProt P04150); assay: GR-GFP Redistribution (AID 450;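 active = compounds whose dose series gives a full or clear partial fitted curve of increased nuclear translocation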; also: potency is read from the fitted curve at half-maximal effect); conditions: U2OS GR-GFP nuclear translocation, laser cytometry, 2 h
[6] = target: Glucocorticoid receptor (Homo sapiens) (UniProt P04150); assay: GR-EFC Redistribution (AID 451; calls by dose curve; also: potency is read from the fitted curve at half-maximal effect); conditions: CHO-K1 GR-EFC translocation, beta-gal luminescence, 2 h
Summary of the method: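 CHO-K1 cells expressing nuclear EA and GR-ED fragments of b-gal; compounds titrated up to 46 uM final, 2 h at 37 C. GR nuclear translocation read as complemented b-gal luminescence after 1 h RT detection.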

[7] = target: Mitogen-activated protein kinase 10 (Mus musculus) (UniProt Q61831); assay: JNK3 AlphaScreen Assay (AID 530);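 also: kinase came from lysate of stimulated human HepG2 cells; signal reports phosphorylation of biotinylated GST-cJun 1-79 at Ser73 with 10 µM ATP; % is scaled to controls: 0 for no effect and ±100 for the full control effect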
Summary of the method: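 Activity was read by AlphaScreen after JNK3-containing HepG2 lysate (cytokine pre-activated) phosphorylated biotinylated GST-cJun with 10 uM ATP at room temperature. Phospho-Ser73 cJun antibody with Protein-A acceptor beads provided detection.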

[8] = Cell Viability - BJ (AID 421; calls by dose curve;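 also: potency is read from the fitted curve at half-maximal effect; cells exposed to compound for 40 hours at 37 °C before readout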); conditions: BJ fibroblast viability, qHTS
Summary of the method: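 Cytotoxicity as drop in intracellular ATP (CellTiter-Glo, 20 min RT) after 40 hr compound exposure of BJ fibroblasts at 37 °C. Titrations scaled between DMSO and 100 uM tamoxifen, Hill-fitted for AC50.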

[9] = Cell Viability - Jurkat (AID 426;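 active = dose-dependent loss of cell ATP signal giving a full or clear fitted curve, ranked by lower potency value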; also: potency is read from the fitted curve at half-maximal effect); conditions: qHTS
Summary of the method: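 Cytotoxicity taken as drop in cellular ATP (CellTiter-Glo luminescence, 20 min room temperature) after 40 hr, 37C treatment of 5000 Jurkat Clone E6-1 cells per well; concentration-response fitted with Hill equation for AC50.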

[10] = Cell Viability - Hek293 (AID 427;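 active = compounds whose dose-response curve shows a full or clear partial loss of cell viability, called from curve shape rather than a numeric limit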;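 also: potency is read from the fitted curve at half-maximal effect; cells exposed to compound for 40 hours at 37 °C before reading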); conditions: qHTS
Summary of the method: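 Luminescent ATP content (CellTiter-Glo, 20 min at room temperature) was measured after a 40 hr, 37 °C compound exposure of HEK293 cells. AC50 values came from Hill-equation fits of qHTS concentration-response data normalized to DMSO and 100 uM tamoxifen.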

[11] = Cell Viability - HepG2 (AID 433; calls by dose curve;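 also: potency is read from the fitted curve at half-maximal effect; potency for ATP loss meaning cytotoxicity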); conditions: qHTS
Summary of the method: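 In this qHTS format, a 40 h, 37 °C compound incubation of HepG2 cells in complete medium precedes a 20 min CellTiter-Glo step at room temperature. Tamoxifen and doxorubicin serve as positive controls; Hill-equation fits yield AC50.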

[12] = Cell Viability - MRC5 (AID 434; calls by dose curve;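 also: potency is read from the fitted curve at half-maximal effect; potency reflects cytotoxicity seen as loss of intracellular ATP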); conditions: MRC5 lung fibroblast viability, qHTS
Summary of the method: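 ATP luminescence read-out (CellTiter-Glo, 20 min RT) after 40 hr, 37 °C compound exposure of 1500 MRC5 cells/well. Data normalized to DMSO (basal) and 100 uM tamoxifen (100% inhibition); AC50 from standard Hill equation.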

[13] = Cell Viability - SK-N-SH (AID 435; calls by dose curve; also: potency is read from the fitted curve at half-maximal effect); conditions: SK-N-SH neuroblastoma cell viability qHTS
Summary of the method: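 Human neuroblastoma line, 40 h exposure at 37 °C, ATP quantified via luciferase luminescence; DMSO and 100 uM tamoxifen define 0 and 100% inhibition for AC50 fitting.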

[14] = Cell Viability - N2a (AID 540; active = well fitted curve in the direction sought with a large enough effect; an effect the other way counts as inactive or inconclusive;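 also: plate controls were DMSO alone for no effect and tamoxifen control for full effect; nearly all actives have a fitted effect of over 45% in size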); conditions: N2a mouse neuroblastoma cell viability; activity change, negative = cytotoxicity: at 92.2 µM (top of the series)
Summary of the method: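 CellTiter-Glo ATP luminescence, read 20 min after reagent at room temperature, reported viability following 40 h compound treatment at 37 °C. N2a mouse neuroblastoma cells seeded 1500/well; Hill equation gave AC50.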

[15] = Cell Viability - NIH 3T3 (AID 541; active = well fitted curve in the direction sought with a large enough effect; an effect the other way counts as inactive or inconclusive; also: nearly all actives have a fitted effect of over 25% in size; also: potency is read from the fitted curve at half-maximal effect;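 as to activity change, negative = cytotoxicity: plate controls were DMSO alone for no effect and tamoxifen positive control for full effect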); conditions: NIH 3T3 cell viability, qHTS; activity change, negative = cytotoxicity: at 92.2 µM (top of the series)
Summary of the method: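 Intracellular ATP (CellTiter-Glo luminescence, 20 min at room temperature) measured after 40 hr compound exposure at 37 °C of 1000 NIH 3T3 mouse fibroblasts/well in complete medium; AC50 derived by Hill-equation modelling of qHTS concentration-response curves.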

[16] = Cell Viability - HUV-EC-C (AID 542; active = well fitted curve in the direction sought with a large enough effect; an effect the other way counts as inactive or inconclusive; also: % is scaled to controls: 0 for no effect and ±100 for the full control effect; nearly all actives have a fitted effect of over 35% in size)
Summary of the method: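 CellTiter-Glo luminescence measured ATP loss in HUV-EC-C cells (1000/well) after 40 hr compound exposure at 37 °C, in complete culture medium. Concentration-response data were Hill-fitted to give AC50.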

[17] = Cell Viability - H-4-II-E (AID 543; active = well fitted curve in the direction sought with a large enough effect; an effect the other way counts as inactive or inconclusive; also: % is scaled to controls: 0 for no effect and ±100 for the full control effect; nearly all actives have a fitted effect of over 35% in size)
Summary of the method: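 CellTiter-Glo luminescence (intracellular ATP) measured after 40 h compound exposure at 37 °C in H-4-II-E rat hepatoma cells seeded at 1500/well. Values are AC50s fitted with the standard Hill equation.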

[18] = Cell Viability - SH-SY5Y (AID 544; active = well fitted curve in the direction sought with a large enough effect; an effect the other way counts as inactive or inconclusive;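 also: 0% = DMSO alone and -100% = 100 µM tamoxifen; nearly all actives have a fitted effect of over 55% in size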); conditions: SH-SY5Y neuroblastoma cell viability; viability change, negative = cytotoxic: at 92.2 µM (top of the series)
Summary of the method: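 Cytotoxicity measured via ATP-dependent luciferase luminescence (CellTiter-Glo) following 40 h, 37 °C exposure of 1500 SH-SY5Y cells per well. Concentration-response data were fitted with the standard Hill equation to give AC50.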

[19] = Cell Viability - Renal Proximal Tubule (AID 545; active = well fitted curve in the direction sought with a large enough effect; an effect the other way counts as inactive or inconclusive;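 also: 0% = DMSO only and -100% = 100 µM tamoxifen; nearly all actives have a fitted effect of over 40% in size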)
Summary of the method: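 In this qHTS format, normal rat kidney-derived proximal tubule cells in complete culture medium receive compound titrations, then sit 40 hours at 37 °C before luciferase-based ATP quantitation; potency is reported as AC50 from concentration-response curves.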

Chain of Glucocorticoid receptor (Homo sapiens) (P04150 whole entry, looked up, the tested form may be a part): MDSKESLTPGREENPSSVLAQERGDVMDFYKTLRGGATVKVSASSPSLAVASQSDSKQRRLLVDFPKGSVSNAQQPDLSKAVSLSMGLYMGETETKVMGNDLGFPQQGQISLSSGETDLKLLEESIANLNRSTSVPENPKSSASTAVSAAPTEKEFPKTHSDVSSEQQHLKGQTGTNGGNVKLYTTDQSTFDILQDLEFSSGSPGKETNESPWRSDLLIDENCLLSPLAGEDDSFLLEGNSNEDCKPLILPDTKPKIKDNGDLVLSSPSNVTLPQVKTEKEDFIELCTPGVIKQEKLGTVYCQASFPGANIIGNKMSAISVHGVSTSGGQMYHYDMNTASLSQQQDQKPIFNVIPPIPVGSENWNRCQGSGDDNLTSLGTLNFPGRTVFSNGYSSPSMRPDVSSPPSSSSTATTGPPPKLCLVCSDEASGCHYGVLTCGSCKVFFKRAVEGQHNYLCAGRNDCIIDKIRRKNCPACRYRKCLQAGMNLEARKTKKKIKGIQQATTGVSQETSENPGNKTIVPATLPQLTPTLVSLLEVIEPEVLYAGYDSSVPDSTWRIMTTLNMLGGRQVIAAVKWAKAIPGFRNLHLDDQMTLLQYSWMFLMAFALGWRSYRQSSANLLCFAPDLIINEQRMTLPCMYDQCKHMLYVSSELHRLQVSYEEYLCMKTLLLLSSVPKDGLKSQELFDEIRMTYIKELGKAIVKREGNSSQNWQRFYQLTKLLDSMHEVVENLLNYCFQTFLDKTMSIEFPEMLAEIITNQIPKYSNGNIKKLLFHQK
Chain of Cytochrome P450 1A2 (Homo sapiens) (P05177 whole entry, looked up): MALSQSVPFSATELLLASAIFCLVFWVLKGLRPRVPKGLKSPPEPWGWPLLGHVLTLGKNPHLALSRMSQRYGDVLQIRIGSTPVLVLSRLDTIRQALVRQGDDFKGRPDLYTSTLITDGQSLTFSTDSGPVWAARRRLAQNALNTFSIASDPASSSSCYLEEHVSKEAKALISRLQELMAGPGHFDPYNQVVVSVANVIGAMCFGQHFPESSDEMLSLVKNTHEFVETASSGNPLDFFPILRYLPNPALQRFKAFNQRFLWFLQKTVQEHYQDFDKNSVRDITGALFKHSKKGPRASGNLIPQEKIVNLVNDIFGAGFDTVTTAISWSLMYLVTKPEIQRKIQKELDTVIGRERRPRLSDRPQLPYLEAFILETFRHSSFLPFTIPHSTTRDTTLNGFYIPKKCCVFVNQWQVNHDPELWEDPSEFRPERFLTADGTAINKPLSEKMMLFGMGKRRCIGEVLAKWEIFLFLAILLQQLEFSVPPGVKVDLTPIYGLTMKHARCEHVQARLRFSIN

COc1nc(C)nc(Cl)c1NC1=NCCN1
inactive: outcome [1] | Potency [2] | activity change, negative = inhibition ([3]; at 17.2 µM (top of the series)) -14.9% | activity change, negative = inhibition ([3]; at 38 µM (top of the series)) 10.4% | outcome [4] | Potency [5] > 46 µM and > 20.6 µM | Potency [6] > 46 µM and > 20.6 µM | outcome [7]

CN(C)c1nc(N(C)C)nc(N(C)C)n1
inactive: outcome [1] | activity change, negative = inhibition ([3]; at 17.2 µM (top of the series)) 2.19% and 4.9% | activity change, negative = inhibition ([3]; at 38 µM (top of the series)) 6.06% | outcome [4] | Potency [5] > 46 µM and > 20.6 µM | Potency [6] > 46 µM and > 20.6 µM | outcome [7]

CN1CCC(=C2c3ccccc3C=Cc3ccccc32)CC1
active: activity change, negative = inhibition ([3]; at 17.2 µM (top of the series)) -67.8%
inactive: outcome [1] | Potency [2] | outcome [4] | Potency [5] > 46 µM and > 20.6 µM | Potency [6] > 46 µM and > 20.6 µM | outcome [7]

Cn1c(=O)c2c(ncn2C)n(C)c1=O
inactive: outcome [1] | Potency [2] | Potency [8] > 92 µM | Potency [9] > 92 µM | Potency [10] > 92 µM | Potency [11] > 92 µM | Potency [12] > 92 µM | Potency [13] > 92 µM | activity change, negative = inhibition ([3]; at 38 µM (top of the series)) 3.94% | outcome [4] | Potency [5] > 46 µM | Potency [6] > 46 µM | outcome [7] | activity change, negative = cytotoxicity [14] 4.95% | Potency [15] | outcome [16] | Potency [17] | Potency [18] | Potency [19]

O=c1c(-c2ccc(O)cc2)coc2cc(O)cc(O)c12
inactive: outcome [1] | Potency [8] > 92 µM | Potency [10] > 92 µM | Potency [11] > 92 µM | Potency [12] > 92 µM | activity change, negative = inhibition ([3]; at 38 µM (top of the series)) -8.04% | outcome [4] | Potency [5] > 46 µM | Potency [6] > 46 µM | outcome [7] | activity change, negative = cytotoxicity [14] 0.0672% | outcome [16]
active: Potency [2] 10 µM and 5.01 µM | Potency [15] 25.1 µM | viability change, negative = cytotoxic [18] -86.9%

Cn1c(=O)c2[nH]cnc2n(C)c1=O
inactive: outcome [1] | Potency [2] | Potency [8] > 92 µM | Potency [9] > 92 µM | Potency [10] > 92 µM | Potency [11] > 92 µM | Potency [12] > 92 µM | Potency [13] > 92 µM | activity change, negative = inhibition ([3]; at 17.2 µM (top of the series)) -8.18% and -8.96% and 7.57% | activity change, negative = inhibition ([3]; at 38 µM (top of the series)) 8.38% | outcome [4] | outcome [7] | activity change, negative = cytotoxicity [14] 8.85% | Potency [15] | outcome [16] | Potency [17] | Potency [18] | Potency [19]

CN1C(C(=O)Nc2ccccn2)=C(O)c2ccccc2S1(=O)=O
inactive and 20 µM (active): Potency [2]
inactive: outcome [1] | activity change, negative = inhibition ([3]; at 17.2 µM (top of the series)) 9.4% and 2.14% and -3.58% | activity change, negative = inhibition ([3]; at 38 µM (top of the series)) -8.1% | outcome [4] | Potency [5] > 46 µM and > 20.6 µM | Potency [6] > 46 µM and > 20.6 µM | outcome [7]

CCC1(c2ccccc2)C(=O)NCNC1=O
inactive: outcome [1] | Potency [2] | Potency [8] > 92 µM | Potency [9] > 92 µM | Potency [10] > 92 µM | Potency [11] > 92 µM | Potency [12] > 92 µM | Potency [13] > 92 µM | activity change, negative = inhibition ([3]; at 17.2 µM (top of the series)) -2.38% and -28.2% | activity change, negative = inhibition ([3]; at 38 µM (top of the series)) 0.117% | outcome [4] | Potency [5] > 46 µM and > 20.6 µM | Potency [6] > 46 µM and > 20.6 µM | outcome [7] | activity change, negative = cytotoxicity [14] -14.7% | Potency [15] | outcome [16] | Potency [17] | Potency [18] | Potency [19]

CC[N+](CC)(CC)CCOc1cccc(OCC[N+](CC)(CC)CC)c1OCC[N+](CC)(CC)CC
inactive: outcome [1] | Potency [2] | activity change, negative = inhibition ([3]; at 17.2 µM (top of the series)) -15.9% | activity change, negative = inhibition ([3]; at 38 µM (top of the series)) -22% | outcome [4] | Potency [5] > 46 µM and > 20.6 µM | Potency [6] > 46 µM and > 20.6 µM | outcome [7]

Cc1cn([C@H]2C[C@H](N=[N+]=[N-])[C@@H](CO)O2)c(=O)[nH]c1=O
inactive: outcome [1] | Potency [8] > 92 µM | Potency [9] > 92 µM | Potency [10] > 92 µM | Potency [11] > 92 µM | Potency [12] > 92 µM | Potency [13] > 92 µM | activity change, negative = inhibition ([3]; at 17.2 µM (top of the series)) 15.9% | outcome [4] | Potency [5] > 20.6 µM | outcome [7] | activity change, negative = cytotoxicity [14] -7.33% | Potency [15] | outcome [16] | Potency [17] | Potency [18] | Potency [19]
